According to PubChem BioAssay (NCATS):
Records with an inconclusive call do not appear. Entries that show only a call come without a potency. Activity calls are given as the source filed them. Unless noted, calls follow the shape of the dose curve; as a rule, active = well fitted curve in the direction sought with a large enough effect; inconclusive = small, poorly fitted or top-dose-only effect, or another doubt; inactive = no such curve, though single readings can be large; an effect the other way counts as inactive or inconclusive.

Legend:
[1] = target: Cytochrome P450 1A2 (Homo sapiens) (UniProt P05177); test: p450-cyp1a2 (AID 410; calls by dose curve)
In short: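 Human CYP1A2 (20nM) demethylated Luciferin-ME at its Km (100uM) in 100mM KPO4. After 10 min compound preincubation, NADPH regeneration ran the reaction 60 min at room temperature. Luciferin was read by luminescence, normalized to 57 uM furafylline.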

[2] = target: Glucocorticoid receptor (Homo sapiens) (UniProt P04150); test: GR-GFP Redistribution (AID 450;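 active = compounds whose dose series gives a full or clear partial fitted curve of increased nuclear translocation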; also: potency is read from the fitted curve at half-maximal effect); conditions: U2OS GR-GFP nuclear translocation, laser cytometry, 2 h
[3] = target: Glucocorticoid receptor (Homo sapiens) (UniProt P04150); test: GR-EFC Redistribution (AID 451; calls by dose curve; also: potency is read from the fitted curve at half-maximal effect); conditions: CHO-K1 GR-EFC translocation, beta-gal luminescence, 2 h
In short: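 CHO-K1 cells expressing nuclear EA and GR-ED fragments of b-gal; compounds titrated up to 46 uM final, 2 h at 37 C. GR nuclear translocation read as complemented b-gal luminescence after 1 h RT detection.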

[4] = target: Mitogen-activated protein kinase 10 (Mus musculus) (UniProt Q61831); test: JNK3 AlphaScreen Assay (AID 530; active = well fitted curve in either direction with a large enough effect, not every such curve was filed as active;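 also: kinase came from lysate of stimulated human HepG2 cells; signal reports phosphorylation of biotinylated GST-cJun 1-79 at Ser73 with 10 µM ATP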)
In short: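 qHTS format: compounds tested as titrations against IL-1beta/TNF-alpha-activated HepG2 lysate JNK3 with biotin-GST-cJun substrate and 10 uM ATP at room temperature. Loss of anti-phospho-cJun AlphaScreen signal indicates inhibition.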

[5] = target: 3',5'-cyclic-AMP phosphodiesterase 4B (Homo sapiens) (UniProt Q07343); test: qHTS Assay for Inhibitors of PDE-IV (AID 607; active = well fitted activation curve with a large enough effect in the main read-out, with a control signal flat, not every such curve was filed as active)
In short: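 HEK293 ACTOne cells with CNG channel (1000/well), endogenous PDE4; membrane potential dye, compounds up to 22.9 uM final. Fluorescence Ex 535/Em 590; RO 20-1724 (100 uM final) as reference.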

[6] = target: Ubiquitin carboxyl-terminal hydrolase 1 (Homo sapiens) (UniProt O94782); test: Inhibitors of USP1/UAF1: Pilot qHTS (AID 504865);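 also: rhodamine fluorescence freed from ubiquitin-rhodamine substrate followed over time; top concentration of the series differs between compounds; nearly all actives have a fitted effect of over 35% in size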
In short: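 1nM USP1/UAF1 + cpd, 15 min RT; start w/ Ub-Rho 150nM final; kinetic FL 480/540 nm, 6 reads q60 s. Buffer 50mM HEPES pH 7.8, 0.5mM EDTA, 1mM TCEP, 0.01% Tween-20, 0.1 mg/ml BSA.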

[7] = tested on: Zika virus NS2B-NS3 protease; test: Primary screen GU AMC qHTS for Zika virus inhibitors (AID 1347154); also: nearly all actives have a fitted effect of over 70% in size; also: potency is read from the fitted curve at half-maximal effect
In short: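 Unlinked Zika NS2B hydrophilic domain–NS3 protease complex at 25 nM in 10 mM Tris-HCl pH 8.0, 0.01% Tween 20, with an AMC peptide substrate. Fluorescence change (340/450 nm) over 15 min at room temperature, normalized to controls, fitted to 4-parameter Hill.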

[8] = Primary qHTS for small molecule stabilizers of the endoplasmic reticulum resident proteome: Secreted ER Calcium Modulated Protein (SERCaMP) assay (AID 1508630)
In short: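 GLuc-SERCaMP-expressing SH-SY5Y cells, pretreated 16 h with compound, are challenged with thapsigargin to empty ER calcium stores; after 4 h, coelenterazine is added directly to the medium and luminescence is imaged.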

[9] = target: DNA dC->dU-editing enzyme APOBEC-3G (Homo sapiens) (UniProt Q9HC16); test: qHTS for inhibitors of Vif-A3G interactions: Validation (AID 588379)
In short: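 HeLa cells stably expressing Vif and A3G-eYFP, 700 cells/well, incubated overnight at 37 deg C, then exposed to compound overnight at 37 deg C. Inhibition of Vif-mediated degradation read as increased yellow fluorescence (Ex 488/Em 500-530) by laser-scanning cytometry.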

[10] = qHTS Assay for Lipid Storage Modulators (AID 1519; calls by dose curve); conditions: Drosophila S3 cells, BODIPY lipid droplet/cell ratio, laser cytometry, cells loaded with oleic acid; for activity change, negative = inhibition: at 57.5 µM (top of the series)
In short: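 Cells seeded at 5,000 per well were treated with compounds over a concentration series and loaded with oleic acid (400 uM, as added). Lipid droplet fluorescence (488 nm excitation, 500-530 nm channel) was read by laser-scanning cytometry and normalized to 20 uM Triacsin C.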

[11] = measured here: cell count channel max response
[12] = measured here: lipid channel max response

3',5'-cyclic-AMP phosphodiesterase 4B (Homo sapiens), sequence (Q07343 whole entry, looked up): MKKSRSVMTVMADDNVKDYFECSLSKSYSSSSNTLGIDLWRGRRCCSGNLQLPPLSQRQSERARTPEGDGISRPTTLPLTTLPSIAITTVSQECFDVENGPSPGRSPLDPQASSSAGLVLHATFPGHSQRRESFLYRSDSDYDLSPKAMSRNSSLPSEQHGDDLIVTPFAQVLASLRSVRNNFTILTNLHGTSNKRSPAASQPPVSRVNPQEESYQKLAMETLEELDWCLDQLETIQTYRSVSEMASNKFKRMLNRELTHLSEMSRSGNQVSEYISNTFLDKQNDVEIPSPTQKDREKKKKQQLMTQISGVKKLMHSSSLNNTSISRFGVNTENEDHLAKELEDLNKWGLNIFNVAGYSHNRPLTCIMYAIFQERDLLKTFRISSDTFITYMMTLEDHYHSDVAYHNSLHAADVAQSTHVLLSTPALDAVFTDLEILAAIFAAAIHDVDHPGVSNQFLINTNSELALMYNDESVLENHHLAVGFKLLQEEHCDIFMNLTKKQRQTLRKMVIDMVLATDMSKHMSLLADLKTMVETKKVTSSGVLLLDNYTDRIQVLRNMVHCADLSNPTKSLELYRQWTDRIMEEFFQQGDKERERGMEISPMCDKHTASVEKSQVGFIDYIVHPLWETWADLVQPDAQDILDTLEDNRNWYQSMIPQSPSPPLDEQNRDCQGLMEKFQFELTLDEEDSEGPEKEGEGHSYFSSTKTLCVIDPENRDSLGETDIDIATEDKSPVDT
Glucocorticoid receptor (Homo sapiens), sequence (P04150 whole entry, looked up, the tested form may be a part): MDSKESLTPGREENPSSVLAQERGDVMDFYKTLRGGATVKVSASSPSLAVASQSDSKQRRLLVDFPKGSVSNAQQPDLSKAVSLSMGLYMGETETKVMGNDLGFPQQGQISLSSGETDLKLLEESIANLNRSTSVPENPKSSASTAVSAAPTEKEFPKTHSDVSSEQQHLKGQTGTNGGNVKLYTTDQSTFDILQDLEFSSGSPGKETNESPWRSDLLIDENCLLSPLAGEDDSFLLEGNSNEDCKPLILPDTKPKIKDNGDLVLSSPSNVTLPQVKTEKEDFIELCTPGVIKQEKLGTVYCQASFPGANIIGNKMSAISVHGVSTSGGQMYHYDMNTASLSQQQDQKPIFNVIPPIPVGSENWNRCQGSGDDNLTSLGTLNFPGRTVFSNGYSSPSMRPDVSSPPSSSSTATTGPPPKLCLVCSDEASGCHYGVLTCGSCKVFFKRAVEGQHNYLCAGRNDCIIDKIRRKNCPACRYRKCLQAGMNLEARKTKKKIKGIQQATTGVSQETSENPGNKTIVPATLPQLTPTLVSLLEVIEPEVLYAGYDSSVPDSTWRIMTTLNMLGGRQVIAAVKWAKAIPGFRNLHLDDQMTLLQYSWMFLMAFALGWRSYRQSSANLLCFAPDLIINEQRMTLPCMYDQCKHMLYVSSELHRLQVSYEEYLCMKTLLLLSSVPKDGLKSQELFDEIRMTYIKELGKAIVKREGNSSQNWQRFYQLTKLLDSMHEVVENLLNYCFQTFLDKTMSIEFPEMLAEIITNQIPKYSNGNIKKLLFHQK
Cytochrome P450 1A2 (Homo sapiens), sequence (P05177 whole entry, looked up): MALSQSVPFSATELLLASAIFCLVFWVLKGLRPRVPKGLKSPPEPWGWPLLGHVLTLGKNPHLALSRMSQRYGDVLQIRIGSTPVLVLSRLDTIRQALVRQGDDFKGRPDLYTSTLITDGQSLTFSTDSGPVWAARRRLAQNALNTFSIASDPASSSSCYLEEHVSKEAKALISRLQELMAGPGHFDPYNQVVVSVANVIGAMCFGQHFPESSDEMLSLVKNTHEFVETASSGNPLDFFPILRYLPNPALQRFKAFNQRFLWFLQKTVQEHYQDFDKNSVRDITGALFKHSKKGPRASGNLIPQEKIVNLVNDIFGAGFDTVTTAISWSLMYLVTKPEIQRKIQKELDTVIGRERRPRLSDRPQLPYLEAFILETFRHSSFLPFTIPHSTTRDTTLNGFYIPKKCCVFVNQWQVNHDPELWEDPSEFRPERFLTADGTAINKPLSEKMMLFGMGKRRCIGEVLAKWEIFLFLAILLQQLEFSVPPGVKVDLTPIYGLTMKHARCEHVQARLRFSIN
Ubiquitin carboxyl-terminal hydrolase 1 (Homo sapiens), sequence (O94782 whole entry, looked up): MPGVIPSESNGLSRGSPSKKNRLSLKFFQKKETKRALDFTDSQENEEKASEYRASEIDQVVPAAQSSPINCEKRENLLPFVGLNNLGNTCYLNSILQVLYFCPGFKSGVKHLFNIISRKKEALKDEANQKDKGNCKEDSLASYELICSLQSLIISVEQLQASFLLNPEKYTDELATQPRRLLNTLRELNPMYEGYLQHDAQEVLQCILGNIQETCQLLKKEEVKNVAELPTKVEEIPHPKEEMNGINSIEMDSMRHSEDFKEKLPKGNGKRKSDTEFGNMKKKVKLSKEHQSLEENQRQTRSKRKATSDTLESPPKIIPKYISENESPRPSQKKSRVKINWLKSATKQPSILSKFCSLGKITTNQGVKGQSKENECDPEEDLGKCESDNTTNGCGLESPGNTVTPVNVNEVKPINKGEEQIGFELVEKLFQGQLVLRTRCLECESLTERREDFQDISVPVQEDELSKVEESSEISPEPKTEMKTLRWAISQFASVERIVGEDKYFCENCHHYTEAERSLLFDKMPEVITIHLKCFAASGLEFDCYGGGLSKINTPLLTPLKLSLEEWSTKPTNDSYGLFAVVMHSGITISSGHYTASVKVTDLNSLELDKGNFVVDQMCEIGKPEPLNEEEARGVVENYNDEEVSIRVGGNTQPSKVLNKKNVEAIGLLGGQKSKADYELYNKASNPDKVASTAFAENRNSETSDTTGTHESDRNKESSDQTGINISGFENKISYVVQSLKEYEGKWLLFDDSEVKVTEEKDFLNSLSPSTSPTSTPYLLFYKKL
DNA dC->dU-editing enzyme APOBEC-3G (Homo sapiens), sequence (Q9HC16 whole entry, looked up): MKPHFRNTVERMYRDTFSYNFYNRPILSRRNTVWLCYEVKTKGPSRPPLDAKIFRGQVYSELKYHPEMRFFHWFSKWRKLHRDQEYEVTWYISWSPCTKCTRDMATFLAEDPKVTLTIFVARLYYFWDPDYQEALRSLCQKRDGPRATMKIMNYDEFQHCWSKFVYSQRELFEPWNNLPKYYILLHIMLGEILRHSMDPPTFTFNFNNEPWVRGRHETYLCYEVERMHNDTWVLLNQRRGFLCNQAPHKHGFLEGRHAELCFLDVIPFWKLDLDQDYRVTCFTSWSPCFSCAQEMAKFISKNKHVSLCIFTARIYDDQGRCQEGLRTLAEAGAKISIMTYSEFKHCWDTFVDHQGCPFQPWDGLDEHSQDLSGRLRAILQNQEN

SMILES | Potency [1] | Potency [2] | Potency [3] | outcome [4] | Potency [5] | Potency [6] | Potency [7] | Potency [8] | Potency [9] | activity change, negative = inhibition [10] | max response [10, 11] [%] | max response [10, 12] [%]
CC1=C(O)C(=O)[C@H]2O[C@@H]2C1=O | inactive | > 46 µM (inactive) | > 46 µM (inactive) | inactive | inactive | inactive | inactive | inactive | – | – | – | –
CCC[C@@H]1CC2=CC(=O)CC[C@]2(C)[C@@H]2CC[C@@]3(C)[C@H](CC[C@]3(O)CCC(=O)O)[C@H]12 | inactive | > 46 µM (inactive) | > 46 µM (inactive) | inactive | inactive | inactive | inactive | inactive | inactive | – | – | –
COc1ccc(C[C@H]2NC[C@H](O)[C@@H]2OC(C)=O)cc1 | inactive | > 46 µM (inactive) | > 46 µM (inactive) | – | inactive | inactive | inactive | inactive | inactive | – | – | –
NC(N)=Nc1ccc2[nH]c3c(c2c1)C[C@]1(O)[C@@H]2Cc4ccc(O)c5c4[C@]1(CCN2CC1CC1)[C@@H]3O5 | inactive | > 46 µM (inactive) | > 46 µM (inactive) | inactive | inactive | inactive | inactive | – | inactive | -1.94% (inactive) | 2.17 | 1.06
COC(=O)CN1CN(c2ccccc2)C2(CCN(Cc3ccc4ccccc4c3)CC2)C1=O | inactive | > 46 µM (inactive) | > 46 µM (inactive) | inactive | inactive | – | inactive | inactive | inactive | – | – | –
O=C1Nc2cc(Cl)c(Cl)cc2N2CCNC[C@H]12 | – | > 46 µM (inactive) | > 46 µM (inactive) | inactive | – | inactive | inactive | inactive | inactive | – | – | –
O=C1CS[C@@H](c2ccccc2Cl)c2cc(Cl)ccc2N1 | – | > 46 µM (inactive) | > 46 µM (inactive) | – | – | – | inactive | – | inactive | – | – | –
CC(C)(c1ccc(OC[C@@H]2CO2)cc1)c1ccc(OC[C@H]2CO2)cc1 | – | > 46 µM (inactive) | > 46 µM (inactive) | – | – | – | inactive | – | inactive | 4.02% (inactive) | 20.1 | 20.3
C[N+]1(C)CCc2cc3c(cc2C1C1OC(=O)c2c1ccc1c2OCO1)OCO3 (configuration not stated) | – | – | – | – | – | – | inactive | – | – | – | – | –
O[C@H]1[C@H](O)[C@@H](O)CN2CC[C@H](O)[C@H]12 | – | – | – | – | – | – | inactive | – | – | – | – | –
CN1CCc2cc(O)cc3c2C1Cc1ccc(O)c(O)c1-3 (configuration not stated) | – | – | – | – | – | – | 18.9 µM (active) | – | – | – | – | –
CN(C(=O)Cc1ccccc1)[C@H](CN1CCCC1)c1ccccc1 | inactive | > 46 µM (inactive) | > 46 µM (inactive) | inactive | – | inactive | inactive | – | inactive | – | – | –
